The list is not random: actives were taken first. Their share in the collection is about 2.8%.
PI5P4K alpha inh – inhibitors of human PI5P4K alpha. 330,000 tested, 1.2% active. AID 652105. max response, %. P48426. PI5P4Kalpha enzyme, ADP-Glo luminescence, 60 min; hits give low values; active = max response of -50% or lower; inconclusive = between -30% and -50%; inactive = -30% or higher; also: value at the top dose of about 77 µM
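Controls without substrate or without enzyme flank wells where PI5P4Kalpha converts substrate using 5 microM ATP (final). Incubation lasts 60 minutes at room temperature; ADP formed is read by ADP-Glo luminescence.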
PI4K2A inh – inhibitors of human PI4K2A | Q9BTU6 | AID 1346378 | purified PI4K2A, ADP-Glo luminescence, 1 h; hits give low values | activity change, negative = inhibition, % at 76.9 µM | 420,000 tested, 0.13% active; in the data active = activity change below about -50%; inconclusive = mostly about -30% to -49%
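In this quantitative HTS, ADP production by PI4K2A was quantified luminescently after 1 h at ambient temperature; 100 microM adenosine served as plate-quality control.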
POLB inh – DNA polymerase beta (human) inhibition. P06746. Pol beta primer extension/strand displacement, fluorescence kinetic. Potency, µM (series often up to 114 µM), hits mostly inhibitors. 340,000 tested, 1.3% active. AID 485314
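Enzyme-only controls used 10 nM Pol beta; buffer lacking enzyme served as negative control. Compound preincubated 15 min, then 50 nM substrate added; 0 and 10 min reads at room temperature.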
POLI inh – DNA polymerase iota (human) inhibition; Q9UNA4; Pol iota fluorescent replication assay, 10 min; Potency, µM (titrated, usually from 115 µM), usual class: inhibitors; 390,000 tested, 1% active; AID 588590
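Pol iota at 10 nM preincubated 15 min with compounds at room temperature; reaction started with fluorescent substrate, 50 nM final. Fluorescence read kinetically at 0 and 10 min; buffer-only wells as negative control.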
POLK inh – inhibitors of human DNA polymerase kappa. Q9UBT6. purified Pol kappa, fluorescent DNA synthesis assay, 10 min. Potency, µM (highest dose often 107 µM), usual class: inhibitors. 400,000 tested, 0.53% active
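Readout: fluorescence, taken kinetically at 0 and 10 min. Conditions: 10 nM Pol kappa, 15 min RT compound preincubation, 50 nM substrate final. Controls: enzyme-free buffer wells.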
Pol eta inh – DNA polymerase eta (human) inhibition; Q9Y253; recombinant Pol eta, fluorescent DNA replication assay; Potency, µM (top dose mostly 114 µM), actives largely listed as inhibitors; 390,000 tested, 1.2% active
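Pol eta at 10 nM preincubated with compounds 15 min at room temperature; reaction started with fluorescent substrate (50 nM final) and read kinetically at 0 and 10 min.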
ADP-Glo counter – interferes with ADP-Glo detection without enzyme present. shares compounds with PI5P4K alpha inh. ADP-Glo detection counter-screen, luciferase luminescence, no enzyme. Potency, µM (doses to about 76.9 µM), most hits filed as inhibitors. 1,100 tested, under 10 active. AID 743285
Of the large screens only hits and unclear results are named; the others gave an inactive call (follow-up assays come after a bar, where shown). Unless noted, calls follow the shape of the dose curve; as a rule, active = well fitted curve in the direction sought with a large enough effect; inconclusive = small, poorly fitted or top-dose-only effect, or another doubt; inactive = no such curve, though single readings can be large; an effect the other way counts as inactive or inconclusive.

Cc1ccc(N=c2oc3cc(O)ccc3cc2C(N)=O)cc1	PI5P4K alpha inh -52, Pol eta inh inconclusive | ADP-Glo counter inactive
COc1cc(Cn2c3ccc(NC(=O)CCc4ccccc4)cc3c(=O)n2C)ccc1F	PI5P4K alpha inh -64 (no result: POLB inh, POLI inh, POLK inh, Pol eta inh) | ADP-Glo counter inactive
COc1ccc(C2CC(=O)N3CN(c4ccc(C)c(Cl)c4)CSC3=C2C#N)cc1OC (stereo not drawn)	PI5P4K alpha inh -61 | ADP-Glo counter inactive
CCOc1ccccc1N1CSC2=C(C#N)C(c3c(OC)ccc4ccccc34)CC(=O)N2C1 (stereo not drawn)	PI5P4K alpha inh -85, POLK inh inconclusive | ADP-Glo counter inactive
COCCNC(=O)C(c1ccc(Cl)cc1)N(Cc1ccco1)C(=O)CCC(=O)Nc1ccccn1 (stereo not drawn)	PI5P4K alpha inh -53 | ADP-Glo counter inactive
CCOCCCNC(=O)/C(C#N)=C/c1cc(C)c(O)c(C)c1	none
CCOc1ccc(NC(=O)c2ccc3c(SCC(=O)O)c4c(nc3c2)CCCC4)cc1	Pol eta inh inconclusive
CCCC1CCC2(CC1)CCC2OC(=O)Nc1ccc(C)cc1 (stereo not drawn)	none (no result: PI5P4K alpha inh, POLB inh, POLI inh, POLK inh, Pol eta inh)
COc1ccc(N2CSC3=C(C#N)C(c4ccc(OC)c(OC)c4)CC(=O)N3C2)c(OC)c1 (stereo not drawn)	PI5P4K alpha inh -53, POLI inh inconclusive | ADP-Glo counter inactive
CCCC(=O)Nc1ccc2c(c1)C(=O)N(C)[C@H]1CC[C@@H](CC(=O)OC)O[C@@H]1CO2	none (no result: PI5P4K alpha inh, POLB inh, POLI inh, POLK inh, Pol eta inh)
COC(=O)c1ccccc1NC(=O)C1=C(C)C(=O)OC12CCCCCC2	none (no result: PI5P4K alpha inh)

Bioassay records deposited in PubChem by National Center for Advancing Translational Sciences (NCATS).
